HT1080 IDH1KD tx: HT-1080 IDH1 knockdown cell toxicity (counter line) | HT-1080 IDH1 knockdown viability, ATP luminescence, 48 h | Potency, µM (series often up to 46.1 µM), for the others: at the top dose activity, negative = toxicity, hits mostly cytotoxic | 2% of 360,000 active;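 also: 0% = DMSO wells and -100% = cell-free medium wells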
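Assay cells: HT-1080 with IDH1 knockdown, 750 per well, RPMI/5% FBS. Exposure: 48 h at 37 °C following 2 h pre-incubation. Read: CellTiter-Glo luminescence; fitted concentration-response, curve class assigned.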
KB-V1 cytotox: KB-V1 MDR subline cytotoxicity; 3.4% of 400,000 active; KB-V1 MDR cells viability, CellTiter-Glo, 72 h; Potency, µM (top dose mostly 46.1 µM), usual class: cytotoxic; also: % is scaled to controls: 0 for no effect and ±100 for the full control effect; nearly all actives have a fitted effect of over 60% in size
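KB-V1, DMEM (no phenol red) + 10% FBS; cpd pin-transferred, titration series; 72 h, 37 degrees C; CellTiter-Glo, luminescence. Data normalized, curve-fit.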
SW480 rerep: inducers of DNA re-replication in SW480 colon cancer cells; 1.8% of 340,000 active; SW480 DNA re-replication, Hoechst DNA content imaging, 48 h; Potency, µM (series often up to 46.1 µM), for the others: top-dose re-replication activation, most hits filed as activators; AID 624297; also: % of control where 0% means no effect; nearly all actives have a fitted effect of over 55% in size
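Readout is total intensity of Hoechst-stained nuclei, excited at 405 nm and collected at 500-530 nm. Compound treatment lasted 48 hr at 37 C in 5% CO2 before staining.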
HT1080-NT tox: kills 2HG-producing HT-1080-NT fibrosarcoma cells; HT-1080-NT fibrosarcoma viability, CellTiter-Glo ATP luminescence, 48 h; Potency, µM (top dose mostly 46.1 µM), inactives show at the top dose activity, negative = less viability, hits mostly cytotoxic; 1.6% of 360,000 active; AID 686970;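 also: NT is the 2HG producing partner of a matched IDH1 knockdown line; 0% = DMSO-treated cells and -100% = media-only wells without cells; nearly all actives have a fitted effect of over 55% in size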
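HT-1080-NT; 750 cells/well; 5% FBS RPMI; 48 h compound, 37 degrees C; CellTiter-Glo luminescence; curve fitting and curve-class assignment.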
MCF10A rerep: inducers of DNA re-replication in MCF 10A breast cells. MCF 10A DNA re-replication, Hoechst nuclear intensity, 48 h. Potency, µM (doses to about 46.1 µM), for inactives: top-dose activity, positive = re-replication, hits mostly activators. 2.9% of 350,000 active; also: % of control where 0% means no effect; nearly all actives have a fitted effect of over 50% in size
KB-3-1 cytotox: kills parental KB-3-1 adenocarcinoma cells; 1.4% of 400,000 active; AID 1347075; KB-3-1 viability, CellTiter-Glo ATP luminescence, 72 h; Potency, µM (highest dose often 46.1 µM), actives largely listed as cytotoxic; also: % is scaled to controls: 0 for no effect and ±100 for the full control effect; nearly all actives have a fitted effect of over 60% in size
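Parental KB-3-1 viability, qHTS format: 72 h compound exposure, 37 °C; CellTiter-Glo; media-only wells and DMSO plates as controls; concentration-effect fits on corrected data.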
Numbers without * were called inactive; i = inactive; ? = inconclusive; / = not tested or not shown; ! = a repeat was not active; [ ] = another dose, or the depositor's remark. In the library only some 8% were active in any assay of this set; here they are far more common. Calls follow the shape of the dose curve; as a rule, active = well fitted curve in the direction sought with a large enough effect; inconclusive = small, poorly fitted or top-dose-only effect, or another doubt; inactive = no such curve, though single readings can be large; an effect the other way counts as inactive or inconclusive. Potency is read from the fitted curve at half-maximal effect.

SMILES	HT1080 IDH1KD tx	KB-V1 cytotox	SW480 rerep	HT1080-NT tox	MCF10A rerep	KB-3-1 cytotox
COC(=O)c1ccc2nc(-c3ccco3)c(Cc3ccc(OC)cc3C)n2c1	16µM*	i	/	?	/	i
CNc1cccc(S(=O)(=O)N2CCCN(S(=O)(=O)c3ccc4c(c3)OCCO4)CC2)c1	/	i	/	/	/	i
COc1ccc(CCNC(=O)CCCCn2c(=O)c3ccccc3n(Cc3cc(C)ccc3C)c2=O)cc1OC	/	?	/	/	/	i
Cc1cccc(N/C(N)=N/c2nc(CSc3ccc(Cl)cc3)cc(=O)[nH]2)c1	-3%	i	?	0%	3.7µM*	i
Cc1cc(O)cc2c(=O)c3ccccc3sc12	-16%	?	?	-3%	18µM*	i
CCOC(=O)c1cnc(NCc2ccccc2)nc1C	10%	i	-18%	9%	10%	?
Cc1ccc(-c2csc3ncnc(SCC(N)=O)c23)cc1	-25%	?	-8%	-18%	0%	i
COC(=O)C(NC(=O)c1ccccc1)c1ccccc1 (centres undefined)	6%	i	1%	4%	3%	i
COc1cccc(C(=O)Nc2ccc(N3CCN(C(=O)c4cccs4)CC3)cc2)c1	2.6µM*	2.3µM*	5.8µM*	?	13µM*	5.2µM*
CCCOc1cccc(C(=O)Nc2ccc(-c3nc4ccccc4o3)cc2)c1	/	i	/	/	/	i
COc1ccc(/C=C/c2nc3ccccc3n2Cc2ccccc2OC)cc1	16µM*	?	?	16µM*	16µM*	?
O=C(CSC1=Nc2ccccc2N=C(c2ccc(F)cc2)C1)Nc1ccc(Cl)cc1	/	i	/	/	/	i
OCC1OC(n2nc3ccccc3n2)C(O)C(O)C1O (centres undefined)	-3%[9.24 µM]	i	0%	-13%	-2%	i
COc1ccc(NC(=O)C2(C)Cc3c(-c4cccc(C(F)(F)F)c4)ccnc3O2)cc1OC (centres undefined)	15µM*	i	/	21µM*	/	?
CCC(SC1=Nc2ccccc2C2=NC(CC(C)C)C(=O)N12)C(=O)Nc1ccc2c(c1)OCO2 (centres undefined)	-23%	15µM*	-1%	-9%	1%	?
COc1cc(-c2cnc3c(NC=O)cc(-c4ccsc4)cn23)cc(OC)c1OC	?	1.3µM*	/	?	/	0.82µM*
CN(C)c1ccc(/C=N/NC(=O)C(=O)/C=C2\NC3(CCCC3)Cc3ccccc32)cc1	-16%	18µM*	-4%	-4%	22%	i
S=C(NCCC(c1ccccc1)c1ccccc1)Nc1cccc(Cl)c1	?	?	-2%[9.22 µM]	?	?	i
COc1ccc(N=C2C(=S)N(c3ccc(OC)cc3)C(=NS(=O)(=O)c3ccccc3)N2c2ccccc2)cc1	11%	?	-1%	-3%	13%	i
C=CCNC(=S)N/N=C/c1ccc(OCc2ccccc2Cl)cc1	3.2µM*	i	7.3µM*	3.2µM*	?	i
Fc1ccc(Nc2ccnc(Nc3ccc(F)cc3)n2)cc1	?	15µM*	2%	?	?	i
COCCn1c(-c2ccc(Br)cc2)csc1=Nc1cccnc1	-28%	?	-7%	-29%	1%	15µM*
O=C(O)c1cccc(-c2noc(-c3ccccc3F)n2)c1	/	/	-6%	/	2%	/
O=C1C=CC(=O)N1c1ccccc1N1C(=O)C=CC1=O	5.8µM*	26µM*	2.3µM*	6.5µM*	?	?
COc1ccc(NC(=O)Cn2c(SCc3c(F)cccc3Cl)nc3ccncc32)cc1OC	/	i	/	/	/	i
SMILES	HT1080 IDH1KD tx	KB-V1 cytotox	SW480 rerep	HT1080-NT tox	MCF10A rerep	KB-3-1 cytotox
O=S1(=O)CCOC[C@H](Cc2ccccc2)N1Cc1cccc(C(F)(F)F)c1	0%	?	?	-28%	9%	i
S=C(NCCCc1cnc[nH]1)NCCCN(Cc1ccc(Cl)cc1)c1cc(-c2ccccc2)ccn1	/	i	/	/	/	i
CSc1ccccc1NC(=O)CN(C)C(=O)COc1cccc2cccnc12	-2%	i	5.8µM*	2%	?	i
NC(CCc1ccccc1)c1csc(NC(=O)NCCc2ccccc2)n1 (centres undefined)	16µM*	?	/	16µM*	/	?
COc1ccc2c(c1)c1c(c(=O)n(-c3ccc(F)c(Cl)c3)c(=O)n1Cc1ccccc1C)n2C	/	i	/	/	/	i
Cc1ccccc1NC(=O)c1c(C)oc2ccc(O)c(CN3CCN(C)CC3)c12	/	i	/	/	/	i
NC(=O)c1ccnc2c(O)cccc12	/	i	0%	/	4%	i
CC(C)c1ccc2c(c1)C1(NN=C(c3ccccc3)S1)C(=O)N2 (centres undefined)	?	i	8.2µM*	26µM*	1.3µM*	?
O=C(COC(=O)c1cc[n+]([O-])cc1)Nc1ccc(Cl)cc1[N+](=O)[O-]	8%	i	-7%	0%	2%	i
C=CCn1c(SC(F)F)nc2scc(-c3ccco3)c2c1=O	?	i	20%	-7%	2.9µM*	i
CN(C)CCCOc1ccc2c(c1)Sc1ccccc1CC2=O	1%	10µM*	0%	2%	?	i
Cc1cc(C(=O)COc2cccc3cccnc23)c(C)n1C	-5%	16µM*	2%	-3%	-1%	i
CCCn1nnc(NC(=O)c2ccc(Br)cc2)n1	?	i	5%	1%	-7%	i
Cn1nc(C(F)(F)F)c(/C=N/OC(=O)c2ccccc2Cl)c1SCc1ccccc1Cl	-25%	?	?	?	23%	?
COc1ccc2[nH]cc(C(=O)CCl)c2c1	7.3µM*	?	?	5.8µM*	21µM*	12µM*
Cn1c(=S)c2[nH]c(SCc3cccnc3)nc2n(C)c1=O	-1%	16µM*	-7%	9%	-6%	i
CCN(CC)C(=O)c1sc2c(c1C)c(=O)n(-c1ccc(C)c(C)c1)c(=O)n2CC(=O)Nc1ccc(F)cc1	/	?	/	/	/	i
O=C(N/N=C/C1=C(N2CCOCC2)C(=C\c2ccccc2)/CC1)Nc1ccccc1	7.3µM*	i	?	?	?	i
COc1ccc(C)cc1N(C(=O)c1ccccc1)c1nc2ccccc2s1	-10%	i	10%	-11%	11%	i
O=C(NC1CCCC1)c1ccc(CSc2nc3cccnc3n2Cc2ccccc2F)cc1	/	i	/	/	/	i

Screening data (PubChem)
